{"source": "PubChem BioAssay (Tox21)", "note": "The source made the active and inactive calls. Calls come from the whole dose curve; as a rule, active = well fitted curve in the direction sought with a large enough effect in the repeat runs; inconclusive = weak or mixed curves; inactive = flat fitted curve, though single readings scatter."}
{"assay": "qHTS assay to test for compound auto fluorescence at 535 nm (green) in HEK293 cells (AID 720680)", "settings": "green autofluorescence 485/535 nm; series mostly up to 91.3 µM", "source_text": "U.S. Tox21 Program National Center for Advancing Translational Sciences [NCATS] NIH Chemical Genomics Center [NCGC] U.S. Environmental Protection Agency [EPA] National Institutes of Environmental Health Sciences [NIEHS] National Toxicology Program [NTP] U.S. Food and Drug Administration [FDA] Tox21 Assay Overview: Compound auto fluorescence often interferes with screening of the compound library against various biological targets and signaling pathways. Some of these compounds may have fluorophoric properties. Such properties may interfere with the assay outputs resulting in false positives and/or negatives. To decrease such complications and ensure the compound activities are relevant in terms of biological response, the Tox21 10K compound library was screened for auto fluorescence. From the fluorophores used as reporter signals in our screening assays, the auto fluorescence equivalencies of compounds against three fluorophores have been evaluated: Triamterene, Fluorescein and Rose Bengal sodium for blue, green and red fluorescence, respectively. The fluorescence intensities were measured using Excitation/Emission wavelengths at 405/460nm, 485/535nm and 540/590nm for blue, green and red labels, respectively. This assay includes the green fluorescence data.\nTox21 Assay Protocol Summary: 2,000 HEK293 cells in 5 uL of culture medium containing 10% dialyzed FBS per well were dispensed into black wall/clear bottom 1536-well plates using a Multidrop Combi Dispenser (Thermo Scientific). The assay plates were incubated for 4-5 hr at 37C to allow cell attachment to the well bottom, followed by the transfer of 23 nL compound or DMSO vehicle by a pintool work station (Kalypsys, San Diego, CA). After the assay plates were incubated overnight at 37C and 5% CO2, fluorescence intensities in the assay plates were measured by an Envision (PerkinElmer, Shelton, CT) plate reader using three labels for measuring blue, green and red fluorescence at […] 460, 535 and 590nm respectively."}
{"smiles": "Cc1cc(C)c(C2=C(OC(=O)CC(C)(C)C)C3(CCCC3)OC2=O)c(C)c1", "outcome": "inactive"}
{"smiles": "c1ccc2cc3c(cc2c1)-c1cccc2cccc-3c12", "outcome": "inactive"}
{"smiles": "C[C@@H]1O[C@@H](O[C@H]2C[C@@H](O)[C@]3(CO)[C@H]4[C@H](O)C[C@]5(C)[C@@H](C6=CC(=O)OC6)CC[C@]5(O)[C@@H]4CC[C@]3(O)C2)[C@H](O)[C@H](O)[C@H]1O", "outcome": "inactive"}
{"smiles": "COc1ccc(OC)c(CC(C)N)c1", "note": "(stereo not given)", "outcome": "inactive"}
{"smiles": "CC(C)(C)c1cc([N+](=O)[O-])cc(C(C)(C)C)c1O", "outcome": "inactive"}
{"smiles": "O=C(CCCN1CCC2(CC1)C(=O)NCN2c1ccccc1)c1ccc(F)cc1", "outcome": "inactive"}
{"smiles": "NNC(=O)c1ccccc1", "outcome": "inactive"}
{"smiles": "CCc1nn(C)c(C(=O)NCc2ccc(C(C)(C)C)cc2)c1Cl", "outcome": "inactive"}
{"smiles": "CC(C)(C)OO", "outcome": "inactive"}
{"smiles": "Clc1ccc(CO/N=C(\\Cn2ccnc2)c2ccc(Cl)cc2Cl)c(Cl)c1", "outcome": "inactive"}
{"smiles": "CCCCCCCCCCCCCCCC[N+](C)(C)C", "outcome": "inactive"}
{"smiles": "Oc1c(Cl)c(Cl)cc(Cl)c1Cl", "outcome": "inactive"}
{"smiles": "Cc1c(Cl)c(=O)oc2cc(OP(=O)(OCCCl)OCCCl)ccc12", "outcome": "inactive"}
{"smiles": "[Cl][Sb]([Cl])[Cl]", "outcome": "inactive"}
{"smiles": "CC(Cc1ccc(C(C)(C)C)cc1)CN1C[C@@H](C)O[C@@H](C)C1", "note": "(stereo not given in full)", "outcome": "inactive"}
{"smiles": "CC(C)CC(C)Nc1ccc(Nc2ccccc2)cc1", "note": "(stereo not given)", "outcome": "inactive"}
{"smiles": "Cc1cc(C(F)(C(F)(F)F)C(F)(F)F)ccc1NC(=O)c1cccc(I)c1C(=O)NC(C)(C)CS(C)(=O)=O", "outcome": "inactive"}
{"smiles": "CSCCCN=C=S", "outcome": "inactive"}
{"smiles": "CCCCCCCCCC[N+](C)(C)CCCCCCCCCC", "outcome": "inactive"}
{"smiles": "O=C(CBr)c1ccc(O)cc1", "outcome": "inactive"}
{"smiles": "O=C(O)c1cc[c]([Hg][Cl])cc1", "outcome": "inactive"}
{"smiles": "CC(C)CC(C)N", "note": "(stereo not given)", "outcome": "inactive"}
{"smiles": "CN(C)CCc1c[nH]c2cccc(O)c12", "outcome": "inactive"}
{"smiles": "CCOCCOC(C)=O", "outcome": "inactive"}
{"smiles": "ClC(Cl)=C(c1ccc(Cl)cc1)c1ccc(Cl)cc1", "outcome": "inactive"}
{"smiles": "S=C=Nc1cccc2ccccc12", "outcome": "inactive"}
{"smiles": "Oc1ccc(C(=C(Cl)Cl)c2ccc(O)cc2)cc1", "outcome": "inactive"}
{"smiles": "C[C@]12Cc3nonc3C[C@@H]1CC[C@@H]1[C@@H]2CC[C@@]2(C)[C@H]1CC[C@]2(C)O", "outcome": "inactive"}
{"smiles": "CC(=O)[O-].CC(=O)[O-].O.O.[Cd+2]", "outcome": "inactive"}
{"smiles": "CCCN(CCC)c1c([N+](=O)[O-])cc(S(N)(=O)=O)cc1[N+](=O)[O-]", "outcome": "inactive"}
{"smiles": "CNC(C)Cc1ccc2c(c1)OCO2", "note": "(stereo not given)", "outcome": "inactive"}
{"smiles": "CC(C)CCCCCOC(=O)c1ccccc1C(=O)OCCCCCC(C)C", "outcome": "inactive"}
{"smiles": "Oc1cc(Cl)c(Cl)c(Cl)c1", "outcome": "inactive"}
{"smiles": "CC(C)CCCCCCCOP(=O)(Oc1ccccc1)Oc1ccccc1", "outcome": "inactive"}
{"smiles": "c1ccc(OCC2CO2)cc1", "note": "(stereo not given)", "outcome": "inactive"}
{"smiles": "C[C@H]1CC[C@@H]2[C@@H](C)[C@H]3[C@H](C[C@H]4[C@@H]5CC=C6CC(O[C@@H]7O[C@H](CO)[C@H](O)[C@H](O[C@@H]8O[C@H](CO)[C@@H](O)[C@H](O)[C@H]8O)[C@H]7O[C@H]7O[C@@H](C)[C@H](O)[C@@H](O)[C@H]7O)CC[C@]6(C)[C@H]5CC[C@]34C)N2C1", "note": "(stereo not given in full)", "outcome": "inactive"}
{"smiles": "CN(C)CCc1c[nH]c2ccc(O)cc12", "outcome": "inactive"}
{"smiles": "CC(C)C1CCC(Cc2ccc(Cl)cc2)C1(O)Cn1cncn1", "note": "(stereo not given)", "outcome": "inactive"}
{"smiles": "C[C@]12CC[C@@H]3c4ccc(OC(=O)N(CCCl)CCCl)cc4CC[C@H]3[C@@H]1CC[C@@H]2O", "outcome": "inactive"}
{"smiles": "O=C/C(Cl)=C(/Cl)C(=O)O", "outcome": "inactive"}
